Screening data: PubChem, National Center for Advancing Translational Sciences (NCATS)
Only some compounds are listed: those with a hit (about 14% of all), similar ones and a draw of the others.
NS1 function inh = inhibitors of influenza NS1 protein function. Potency, µM (highest dose often 46.1 µM), for inactives: at the highest dose activity, positive = more growth. 270,000 compounds, 0.4% hits; calls by dose curve; note: potency is the fitted concentration of half-maximal effect; actives are rising curves; nearly all actives have a fitted effect of over 50% in size
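In this qHTS, NS1 from influenza A is expressed in budding yeast, where it slows growth. Cells are switched from glucose to 2% galactose medium (pH 6.0, -URA), treated with compound, and growth recovery is read at OD600.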
Giardia FBPA inh = blocks Giardia fructose-bisphosphate aldolase activity; Potency, µM (titrated, usually from 59.6 µM), for the others: at the highest dose activity, negative = inhibition, hits mostly inhibitors; AID 2451; purified Giardia FBPA; 290,000 compounds, 0.71% hits; A8B2U2; note: potency is the fitted concentration of half-maximal effect; % is set by controls: 0 for no effect and ±100 for the full control effect; nearly all actives have a fitted effect of over 55% in size
Target sequence (A8B2U2 whole entry, looked up): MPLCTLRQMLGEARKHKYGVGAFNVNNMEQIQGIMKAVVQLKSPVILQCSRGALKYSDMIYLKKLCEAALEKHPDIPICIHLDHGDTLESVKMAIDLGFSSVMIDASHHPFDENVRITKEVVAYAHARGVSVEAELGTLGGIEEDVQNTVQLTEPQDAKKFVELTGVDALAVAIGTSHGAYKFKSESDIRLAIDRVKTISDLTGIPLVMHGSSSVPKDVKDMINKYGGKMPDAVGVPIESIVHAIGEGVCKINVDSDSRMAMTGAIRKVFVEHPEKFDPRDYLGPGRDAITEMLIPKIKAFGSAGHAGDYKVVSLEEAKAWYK
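Giardia FBPA (40 nM reagent) was preincubated 10 min at RT with compound (up to 57.5 uM final), then substrate plus GAPDH/TPI/NAD/arsenate coupling system with diaphorase/resazurin was added; resorufin fluorescence (525/598 nm) was read after 20 min.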
LmPK inh = blocks Leishmania mexicana pyruvate kinase activity. AID 1721. Potency, µM (titrated, usually from 57.5 µM), for the others: top-dose activity change, negative = inhibition, hits mostly inhibitors. 290,000 compounds, 0.37% hits. purified LmPK, Kinase-Glo ATP luminescence, 1 h; note: potency is the fitted concentration of half-maximal effect; % is set by controls: 0 for no effect and ±100 for the full control effect
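Purified LmPK (0.1 nM) converted ADP (0.1 mM) to ATP with PEP (0.5 mM) in imidazole buffer pH 7.2 with KCl and MgCl2, 1 h at room temperature. ATP was read by Kinase-Glo luminescence; data normalized to uninhibited and no-enzyme controls.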
Shiga inhibitor = Shiga toxin inhibition; Vero cells, Shiga toxin protein synthesis inhibition reporter; inhibition, % at 38.7 µM; 290,000 compounds, 9.2% hits; AID 2315; in the data active = inhibition mostly above about 28%, no sharp cut-off; inactive = mostly below about 43%; note: 0% is about no effect
Cycloheximide cs = counter-screen hit for Shiga toxin inhibitors, cycloheximide; cell reporter, cycloheximide protein synthesis inhibition counterscreen; max response, %; 300,000 compounds, 12% hits; AID 2314; in the data active = max response mostly above about 13%, no sharp cut-off; inactive = mostly below about 14%; note: read at 38.3 µM for the half of the compounds with a filed dose; 0% is about no effect
Numbers without * were called inactive; [ ] = dose if it differs, or a comment. Unless noted, calls come from the whole dose curve; as a rule, active = well fitted curve in the direction sought with a large enough effect; inconclusive = small, poorly fitted or top-dose-only effect, or another doubt; inactive = no such curve, though single readings can be large; an effect the other way counts as inactive or inconclusive.

Results for CCC(C)NC(=O)Nc1ccc(F)c(Cl)c1 (stereo unspecified) ?
NS1 function inh: 2.1%; Giardia FBPA inh: -2.2%; LmPK inh: 0.2%; Shiga inhibitor: 34.3; Cycloheximide cs: 22.6*

Results for O=C(Nc1ccccc1NC(=O)c1ccc(F)cc1)c1ccc(F)cc1 ?
NS1 function inh: 7.0%; Giardia FBPA inh: 6.0%; LmPK inh: 0.7%; Shiga inhibitor: -3.1; Cycloheximide cs: -4.3

What do the screens show for `O=C1/C(=C/c2ccncc2)CCC/C1=C\c1ccncc1`?
Giardia FBPA inh: 3.7%; LmPK inh: -5.8%; Shiga inhibitor: -20.5; Cycloheximide cs: -7.4

What do the screens show for `COC(=O)CCC(=O)OC1(C)C(=O)C2=CN(CCCCO)C(c3ccc(OC)cc3)=CC2=C(Br)C1=O` (stereo unspecified)?
NS1 function inh: -6.4%; Giardia FBPA inh: 5.01µM*; LmPK inh: 0.2%; Shiga inhibitor: 6.9; Cycloheximide cs: -0.6

What do the screens show for `CC(=O)c1ccc(NS(=O)(=O)c2cccc(C)c2)cc1`?
NS1 function inh: 11.2%; Giardia FBPA inh: 19.3%; LmPK inh: 0.5%; Shiga inhibitor: 88.6*; Cycloheximide cs: 35.5*

What do the screens show for `COc1cc(/C=N/NC(=O)c2cccnc2)ccc1OCC(=O)Nc1ccc(C)cc1`?
NS1 function inh: -2.8%; Giardia FBPA inh: 6.1%; LmPK inh: -4.2%; Shiga inhibitor: 21.0; Cycloheximide cs: 21.1*

What do the screens show for `O=C(N/N=C/c1cccc([N+](=O)[O-])c1)c1ccccc1-n1cccc1`?
Giardia FBPA inh: inconclusive; LmPK inh: 4.2%; Shiga inhibitor: 27.9*; Cycloheximide cs: 3.9

Results for Nc1ccc(C(=O)N/N=C/c2cn(Cc3ccccc3F)c3ccccc23)cc1 ?
NS1 function inh: -3.1%; Giardia FBPA inh: -1.2%; LmPK inh: 2.3%; Shiga inhibitor: 32.6*; Cycloheximide cs: 18.9*

Results for CN(C)/C=C/C(=O)c1ccc(Br)s1 ?
NS1 function inh: -44.4%; Giardia FBPA inh: 3.4%; LmPK inh: -6.9%; Shiga inhibitor: 54.2*; Cycloheximide cs: 21.0*

What do the screens show for `O=C1CCCC2=C1C(c1ccco1)Nc1ccc3ccccc3c12` (stereo unspecified)?
NS1 function inh: -17.6%; Giardia FBPA inh: -28.4%; LmPK inh: 7.6%; Shiga inhibitor: 44.8*; Cycloheximide cs: 33.2*

How did COc1ccc2c(c1)O[C@@H](c1cccc(C(F)(F)F)c1)[C@H](OC(=O)NCCOc1ccccc1)C2=O do in these assays?
Giardia FBPA inh: -0.5%

Results for CC(=O)Cc1nsc(NC(=O)c2ccc(Br)o2)n1 ?
NS1 function inh: -3.5%; Giardia FBPA inh: 1.0%; LmPK inh: -0.4%; Shiga inhibitor: 32.0; Cycloheximide cs: -3.3

What do the screens show for `O=C(NC(=S)Nc1ccc(N2CCCCC2)cc1)c1cccs1`?
NS1 function inh: -0.5%; Giardia FBPA inh: -5.0%; LmPK inh: 0.9%; Shiga inhibitor: 78.7*; Cycloheximide cs: 51.7*

Results for COC(=O)c1cccc(NC(=O)Nc2ccccc2OC)c1 ?
NS1 function inh: -7.7%; Giardia FBPA inh: -11.6%; LmPK inh: -17.0%; Shiga inhibitor: 43.4*; Cycloheximide cs: 23.1*

How did CC1Cc2cc(/C(O)=C3/C(=O)C(=O)N(Cc4cccnc4)C3c3cccc(O)c3)ccc2O1 (stereo unspecified) do in these assays?
NS1 function inh: -18.8%; LmPK inh: 5.8%; Shiga inhibitor: 66.1*; Cycloheximide cs: 34.3*

What do the screens show for `S=C(Nc1ccc(Cl)c(Cl)c1)NC1CCCCC1`?
NS1 function inh: -30.4%; Giardia FBPA inh: 9.8%; LmPK inh: 2.2%; Shiga inhibitor: active; Cycloheximide cs: 56.4*

What do the screens show for `Cc1ccc2nc(NC(=O)c3ccc(Br)o3)sc2c1`?
NS1 function inh: -6.7%; Giardia FBPA inh: 6.0%; LmPK inh: -10.2%; Shiga inhibitor: 95.1*; Cycloheximide cs: 44.5*

How did Cc1ccc(CN(C)C2CCN(C)CC2)cc1 do in these assays?
NS1 function inh: 14.7%; Giardia FBPA inh: -15.1%; LmPK inh: 1.3%; Shiga inhibitor: 15.0; Cycloheximide cs: -0.5

Results for CCn1cc(C(=O)N2CCCCC2)c(=O)c2cc(S(=O)(=O)N3CCC(C)CC3)ccc21 ?
NS1 function inh: -0.3%; Giardia FBPA inh: 5.5%; LmPK inh: -1.3%; Shiga inhibitor: 9.7; Cycloheximide cs: 22.8*

How did NS(=O)(=O)c1ccc(CCNC(=O)COC(=O)C2CCC2)cc1 do in these assays?
NS1 function inh: 4.4%; Giardia FBPA inh: -8.9%; LmPK inh: -3.9%; Shiga inhibitor: -3.2; Cycloheximide cs: -4.5

What do the screens show for `Nc1ccccc1NC1=CC(=O)CC(c2ccco2)C1` (stereo unspecified)?
NS1 function inh: 9.6%; Giardia FBPA inh: -26.2%; LmPK inh: 0.5%; Shiga inhibitor: 72.0*; Cycloheximide cs: 46.7*

Results for COCc1cc(=O)[nH]c(Cc2c(Cl)cccc2Cl)n1 ?
NS1 function inh: 4.9%; Giardia FBPA inh: 1.1%; LmPK inh: -3.4%; Shiga inhibitor: -12.9; Cycloheximide cs: -2.5

Results for COc1ccc(CNC(=O)c2ccc[nH]2)cc1 ?
NS1 function inh: 6.9%; Giardia FBPA inh: -2.6%; LmPK inh: 1.7%; Shiga inhibitor: 20.6; Cycloheximide cs: 4.3

What do the screens show for `COc1ccc(-c2cc(-c3cc(F)ccc3O)[nH]n2)cc1OC`?
NS1 function inh: -2.5%; LmPK inh: 0.3%; Shiga inhibitor: 78.1*; Cycloheximide cs: 37.7*

What do the screens show for `COc1ccc(/C=N/n2c(=S)n(C)c3ccccc32)cc1OC`?
NS1 function inh: -12.4%; Giardia FBPA inh: -13.3%; LmPK inh: 7.7%; Shiga inhibitor: 3.1; Cycloheximide cs: 5.6

How did CCCNS(=O)(=O)c1ccc(OCC(=O)Nc2ccc3c(c2)OCO3)cc1 do in these assays?
NS1 function inh: 1.9%; Giardia FBPA inh: -2.1%; LmPK inh: 1.6%; Shiga inhibitor: -9.5; Cycloheximide cs: -3.3

What do the screens show for `CC(=O)Nc1ccc(C(=O)Nc2nc(-c3cccnc3)cs2)cc1`?
Giardia FBPA inh: 1.1%; LmPK inh: 6.7%; Shiga inhibitor: 20.7; Cycloheximide cs: 15.4*

What do the screens show for `Cc1cc(C)c(S(=O)(=O)Nc2cc(SCC(=O)O)c(O)c3ccccc23)cc1C`?
NS1 function inh: -33.9%; Giardia FBPA inh: 3.97µM*; LmPK inh: 20µM*; Shiga inhibitor: 31.1; Cycloheximide cs: 6.2

Results for Cc1ccccc1C(=O)Nc1nc(-c2cccnc2)cs1 ?
NS1 function inh: 5.0%; Giardia FBPA inh: -19.7%; LmPK inh: -9.4%; Shiga inhibitor: 28.1; Cycloheximide cs: 19.5*

How did CCn1cc(CCCC(=O)NCc2cccc(OC)c2)c2ccccc21 do in these assays?
NS1 function inh: -8.7%; Giardia FBPA inh: 6.6%; LmPK inh: -0.2%; Shiga inhibitor: -3.8; Cycloheximide cs: 8.9

What do the screens show for `CCOC(=O)N1CCN(c2ccc(C(C)=O)cc2F)CC1`?
NS1 function inh: 4.1%[9.22 µM]; Giardia FBPA inh: 1.9%; LmPK inh: -1.9%; Shiga inhibitor: 16.6; Cycloheximide cs: 9.4

What do the screens show for `O=C1C=C[C@@H](O)[C@H]2[C@@H]3C(=O)N(Cc4ccccc4)C(=O)[C@@H]3CC[C@H]12`?
Giardia FBPA inh: -2.3%[12.9 µM]

What do the screens show for `O=C(NCCCN1CCCCC1)C1CCN(c2ncnc3c2nc2n3CCCCC2)CC1`?
NS1 function inh: -1.1%; Giardia FBPA inh: -7.4%; LmPK inh: -1.0%; Shiga inhibitor: -5.5; Cycloheximide cs: 2.6
